Measurements taken from PubChem BioAssay (NCATS).
Inconclusive results are not listed. Activity calls are given as the source filed them. Unless noted, the call rests on the fitted dose curve; in most records, active means well fitted curve in the direction sought with a large enough effect; inconclusive means small, poorly fitted or top-dose-only effect, or another doubt; inactive means no such curve, though single readings can be large; an effect the other way counts as inactive or inconclusive.

Assay: KB-8-5-11 P-gp reporter qHTS against the NCATS DSHEA and TCM libraries (AID 1919977); further: 0% is about no effect
Settings: KB-8-5-11 cells; series mostly up to 26.1 µM; activity change, negative = inhibition: at the top concentration
How it was run: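 P-gp-overexpressing KB-8-5-11 cells (500/well) were plated in colchicine-free DMEM with 10% FBS, attached ~4 h, then exposed to substance titrations for ~72 h at 37C. Viability was read by CellTiter-Glo luminescence.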

Row | SMILES | activity change, negative = inhibition
1 | CC12CCC(CC1)C(C)(C)O2 | 2.39% (inactive)
2 | C=CCc1ccc(O)c(OC)c1 | -6.63% (inactive)
3 | O=C(O)CCCC[C@@H]1SC[C@@H]2NC(=O)N[C@@H]21 | -1.8% (inactive)
4 | CCCCCCCCCCCCCCCCCC(=O)O | -4.33% (inactive)
5 | CC(C)=CCC[C@@](C)(O)[C@H]1CC=C(C)CC1 | -6.45% (inactive)
6 | O=C(O)c1cc(O)c(O)c(O)c1 | 6.54% (inactive)
7 | O=C(O)c1cccnc1 | -0.975% (inactive)
8 | NC(=O)NC1NC(=O)NC1=O (stereo not drawn) | 0.911% (inactive)
9 | Nc1ccc(C(=O)O)cc1 | 6.16% (inactive)
10 | CCCCCCCCCCCCCCCC(=O)O | -11.4% (inactive)
11 | Cc1ccc(C(C)C)c(O)c1 | 7.24% (inactive)
12 | NNC(=O)c1ccncc1 | 2.35% (inactive)
13 | NC(=O)c1cnccn1 | -7.89% (inactive)

Assay: qHTS drug screen for cell cycle checkpoint inhibitors in PARPi-resistant BRCA-mutant ovarian cancer cell lines. (AID 1963452; calls by dose curve)
Settings: PEO1/OlaR viability, CellTiter-Glo luminescence, 96 h; stronger effect = lower value
How it was run: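 PEO1, PEO4 and PEO1/OlaR ovarian cancer cells, 600 per well, exposed 96 h at 37C to a dilution series. Viability read by CellTiter-Glo luminescence, normalized to DMSO and empty wells; activity summarized as Z-AUC.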

Row | SMILES | Z-AUC
14 | CC(NC(C)(C)C)C(=O)c1cccc(Cl)c1 (stereo not drawn) | -0.176 (inactive)
15 | CC(C)C[C@H](CN)CC(=O)O | 1.17 (inactive)
16 | CN1C(=O)CCS(=O)(=O)C1c1ccc(Cl)cc1 (stereo not drawn) | 1.64 (inactive)
17 | C[C@]12Cc3cn[nH]c3C[C@@H]1CC[C@@H]1[C@@H]2CC[C@@]2(C)[C@H]1CC[C@]2(C)O | 1.25 (inactive)
18 | CCC1(c2ccc(N)cc2)CCC(=O)NC1=O (stereo not drawn) | 1.39 (inactive)
19 | C[C@](O)(CS(=O)(=O)c1ccc(F)cc1)C(=O)Nc1ccc(C#N)c(C(F)(F)F)c1 | 0.83 (inactive)
20 | O=P1(N(CCCl)CCCl)NCCCO1 (stereo not drawn) | 1.32 (inactive)
21 | O=C(O)CCCc1ccc(N(CCCl)CCCl)cc1 | 0.915 (inactive)
22 | C[C@]12CC[C@@H]3c4ccc(OC(=O)N(CCCl)CCCl)cc4CC[C@H]3[C@@H]1CC[C@@H]2OP(=O)(O)O | 0.291 (inactive)
23 | CN1C(=O)COc2c(C(=O)NC3CN4CCC3CC4)cc(Cl)cc21 (stereo not drawn) | -0.165 (inactive)
24 | CC(C)c1cccc(C(C)C)c1O | 0.183 (inactive)

Same assay, conditions: PEO1/OlaR viability, CellTiter-Glo luminescence, 96 h; measured here: PEO1 parental Z-AUC; stronger effect = lower value

Row | SMILES | Z-AUC
25 | CC(NC(C)(C)C)C(=O)c1cccc(Cl)c1 (stereo not drawn) | 0.0369
26 | CC(C)C[C@H](CN)CC(=O)O | 0.458
27 | CN1C(=O)CCS(=O)(=O)C1c1ccc(Cl)cc1 (stereo not drawn) | 1.76
28 | C[C@]12Cc3cn[nH]c3C[C@@H]1CC[C@@H]1[C@@H]2CC[C@@]2(C)[C@H]1CC[C@]2(C)O | 0.915
29 | COc1cccc2c1C(=O)c1c(O)c3c(c(O)c1C2=O)C[C@@](O)(C(=O)CO)CC3OC1CC(N2CCOC(OC)C2)C(O)C(C)O1 (stereo partly drawn) | -3.26
30 | CCC1(c2ccc(N)cc2)CCC(=O)NC1=O (stereo not drawn) | 0.942
31 | C[C@](O)(CS(=O)(=O)c1ccc(F)cc1)C(=O)Nc1ccc(C#N)c(C(F)(F)F)c1 | 0.549
32 | O=P1(N(CCCl)CCCl)NCCCO1 (stereo not drawn) | 1.49
33 | O=C(O)CCCc1ccc(N(CCCl)CCCl)cc1 | 0.822
34 | C[C@]12CC[C@@H]3c4ccc(OC(=O)N(CCCl)CCCl)cc4CC[C@H]3[C@@H]1CC[C@@H]2OP(=O)(O)O | 1.75
35 | CN1C(=O)COc2c(C(=O)NC3CN4CCC3CC4)cc(Cl)cc21 (stereo not drawn) | -0.0882
36 | CC(C)c1cccc(C(C)C)c1O | 0.696

Same assay, conditions: PEO1/OlaR viability, CellTiter-Glo luminescence, 96 h; measured here: PEO4 Z-AUC; stronger effect = lower value

Row | SMILES | Z-AUC
37 | CC(NC(C)(C)C)C(=O)c1cccc(Cl)c1 (stereo not drawn) | 1.02
38 | CC(C)C[C@H](CN)CC(=O)O | 0.548
39 | CN1C(=O)CCS(=O)(=O)C1c1ccc(Cl)cc1 (stereo not drawn) | 1.36
40 | C[C@]12Cc3cn[nH]c3C[C@@H]1CC[C@@H]1[C@@H]2CC[C@@]2(C)[C@H]1CC[C@]2(C)O | 1.64
41 | COc1cccc2c1C(=O)c1c(O)c3c(c(O)c1C2=O)C[C@@](O)(C(=O)CO)CC3OC1CC(N2CCOC(OC)C2)C(O)C(C)O1 (stereo partly drawn) | -2.98
42 | CCC1(c2ccc(N)cc2)CCC(=O)NC1=O (stereo not drawn) | 1.02
43 | C[C@](O)(CS(=O)(=O)c1ccc(F)cc1)C(=O)Nc1ccc(C#N)c(C(F)(F)F)c1 | 0.67
44 | O=P1(N(CCCl)CCCl)NCCCO1 (stereo not drawn) | 1.45
45 | O=C(O)CCCc1ccc(N(CCCl)CCCl)cc1 | 1.2
46 | C[C@]12CC[C@@H]3c4ccc(OC(=O)N(CCCl)CCCl)cc4CC[C@H]3[C@@H]1CC[C@@H]2OP(=O)(O)O | 1.95
47 | CN1C(=O)COc2c(C(=O)NC3CN4CCC3CC4)cc(Cl)cc21 (stereo not drawn) | 0.485
48 | CC(C)c1cccc(C(C)C)c1O | 0.584

Assay: qHTS profiling for inhibitors of Plasmodium falciparum proliferation (AID 504749);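 further: 0% = DMSO vehicle and full inhibition = artemisinin control; nearly all actives have a fitted effect of over 60% in size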
Settings: P. falciparum in erythrocytes, SYBR Green DNA, 72 h; at 28.7 µM (top of the series); parasite line A
How it was run: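 SYBR Green fluorescence of parasite DNA, read after lysis and overnight dark incubation, measured growth over 72 h in erythrocyte culture at 0.3% parasitemia and 2.5% hematocrit. Data normalised to DMSO and 0.29 uM artemisinin, with plate-drift correction.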

Row | SMILES | activity, negative = inhibition
49 | O=C1Nc2ccc(Cl)cc2C(c2ccccc2Cl)=NC1O (stereo not drawn) | 2.17% (inactive)
50 | CCC(C)(C)c1ccc(O)cc1 | 2.92% (inactive)
51 | C[C@]12CCC(=O)C=C1CC[C@@H]1[C@@H]2CC[C@]2(C)C(=O)CC[C@@H]12 | -9.45% (inactive)
52 | CN1C(=O)CCS(=O)(=O)C1c1ccc(Cl)cc1 (stereo not drawn) | -12.8% (inactive)
53 | CC(C)NC(C)C | 6.47% (inactive)
54 | CCC1(c2ccccc2)C(=O)N(COC)C(=O)N(COC)C1=O | 4.41% (inactive)
55 | Nc1ccccc1C(=O)O | 15.6% (inactive)
56 | O=P1(N(CCCl)CCCl)NCCCO1 (stereo not drawn) | 11.3% (inactive)
57 | O=C(Nc1ccc(Br)cc1)c1cc(Br)cc(Br)c1O | 6.84% (inactive)
58 | O=C(O)CCCc1ccc(N(CCCl)CCCl)cc1 | -9.59% (inactive)
59 | Clc1ccc2c(c1)C(c1ccccc1)=NCc1nncn1-2 | -1.68% (inactive)
60 | CN1C(=O)COc2c(C(=O)NC3CN4CCC3CC4)cc(Cl)cc21 (stereo not drawn) | 7.89% (inactive)
61 | COP(=S)(OC)Oc1ccc(S(=O)(=O)N(C)C)cc1 | 14.2% (inactive)
62 | CC(C)c1cccc(C(C)C)c1O | 13.6% (inactive)
63 | Nc1nc(N)nc(NC2CC2)n1 | -13.5% (inactive)
